Binding signal data for 20 molecules are collected here from paper PMC12136788.

To fix the notation:
T1: UNK ZnF1-3 (human, UniProt Q9C0B0 31-174)
T1 sequence: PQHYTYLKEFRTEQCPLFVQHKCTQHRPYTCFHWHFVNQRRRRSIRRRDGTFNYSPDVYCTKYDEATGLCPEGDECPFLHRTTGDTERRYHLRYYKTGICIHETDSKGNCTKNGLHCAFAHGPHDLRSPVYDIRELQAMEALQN

B1: chr13:99559765:99559766:-_ENSMUSG00000041685_ENSMUST00000040340|mus_mus|motif|central (ssRNA)
RNA: GGGAGUUCUACAGUCCGACGAUCCUGAACUUCCUUUAUUAAUUCCUGUAAUUUUCUAACAAGAUCCAAAUGACAAUUUGCGGAUUUCUCUGUAGAUGUUUUGAAUACAUCCCACAUUGGUGCAAAUGUUCCAAGUUGUGAAUACAACAGAGGAUUGAGCAUCA
B2: chr1:60041781:60041782:+_ENSMUSG00000041040_ENSMUST00000036540|mus_mus|motif|central (ssRNA)
RNA: GGGAGUUCUACAGUCCGACGAUCUUAAGGAGUGAAUCUCAACUUUACAAAUUUAGUAAUGGCAAGUUUACUUUAGUUUCCGGAAAGAAAACCUCAGGAUCUCAGUUCAAUCCCAGACAGAGAAAGCUCUCCAUGGGGCCACUGCAACAGAGGAUUGAGCAUCA
B3: chr13:31725248:31725249:-_ENSG00000120694_ENST00000320027|perfect_dup|motif|central (ssRNA)
RNA: GGGAGUUCUACAGUCCGACGAUCUUUGGAUUUUGCAUCCAAUUUGUACUUGGUUUUAAAUUCAGCACAAAAAUGUUCGGCGGGCUUCUCAUCAAAGUUCUUUCCUCCUAAGAAGGGAUCAAAAGCUGUGCCUAGAACCUUCAGCAACAGAGGAUUGAGCAUCA
B4: chr11:75578338:75578339:+_ENSMUSG00000020849_ENSMUST00000067664|perfect_dup|motif|central (ssRNA)
RNA: GGGAGUUCUACAGUCCGACGAUCUUAAGAACUUUUGAAAACUGUUUAAAAAAAAAAAAAAAAAACCAACAGGGCAGGAACCGGAAUUCUGAGACCAAAUGUAAAAGUCAGAUUUGGUGGUUCUCAGUGACAAUGGGGAGUUUCCAACAGAGGAUUGAGCAUCA
B5: chr11:75578338:75578339:+_ENSMUSG00000020849_ENSMUST00000067664|perfect_dup|FALSE|FALSE (ssRNA)
RNA: B4 RNA with G82U, G83A
B6: chr2:35037708:35037709:-_ENSMUSG00000026878_ENSMUST00000028238|mus_hu|FALSE|FALSE (ssRNA)
RNA: GGGAGUUCUACAGUCCGACGAUCCUGUUUUUACAACAGAGUUUUUUCUUUUUUUUUAAUUAAACCCAGUAAGAUGUACAGAAGACAAUGAGGCAGUAAAAAGUACUGCUUCCAACAGACAGAGGUGAAAGGUCAAAUGAGGGGCAACAGAGGAUUGAGCAUCA
B7: chr18:47247233:47247234:+_ENSMUSG00000042705_ENSMUST00000049388|mus_hu|motif|central (ssRNA)
RNA: GGGAGUUCUACAGUCCGACGAUCUUGUAUAUGGCUAUUUUCUUAAUUUUAUUCAUGUAAUUACCAAAGCUCUGUAUUCGGCGGAGGUACACAUCUUAUCUUGUAUCCAUGGACGCUCCUUGAUACAUUAUGGUAUCAUCCAGCCAACAGAGGAUUGAGCAUCA
B8: chr1:178670160:178670161:-_ENSMUSG00000057335_ENSMUST00000057037|mus_mus|FALSE|FALSE (ssRNA)
RNA: GGGAGUUCUACAGUCCGACGAUCCUGAGGCCUCGAGUCAACAGACCGACCGUUGUUUCCUUCUGGUGUUUUAGAAUGAACUAAUGGAGGUAUCUUUCGGAAGUUGAGACUUUCAUCAAAAACACGAUCAACCAACUCUUCUCUCAACAGAGGAUUGAGCAUCA
B9: 98562344_98563384_6126_CDS_ENSG00000196367_ENST00000456197|human|control|control (ssRNA)
RNA: GGGAGUUCUACAGUCCGACGAUCCCAUGCUCAUCACUGCCAGGCGCGUCUUCACCAGCUCCAGACUCAGCAUCACCAGCUCGCUUGUACCUGAGGUGGCUUCGGUGCUUCCUGACGCUGCCUGAGGGUUUAAAUGCUCCCGGACAACAGAGGAUUGAGCAUCA
B10: 33247490_33252972_1089_CDS_ENSG00000083642_ENST00000315596|human|control|control (ssRNA)
RNA: GGGAGUUCUACAGUCCGACGAUCCCUGCCCAAGUAGCACUGCCAAAGUGGCUUGUUUUGAGAAGCCAAUUCUGAAUCCUUUGCCCCAAACAUUUUUGCCAGUAGUUUAACAACUUGUAGGCGCUCCUCAUUAUCAUUGCUCUUCAACAGAGGAUUGAGCAUCA
B11: chr12:39756943:39756944:-_ENSG00000139116_ENST00000544797|hu_mus|hu_hu_hu_mus_False|1_18 (ssRNA)
RNA: GGGAGUUCUACAGUCCGACGAUCGGUUUGGCUGUUACCCCCAAGGGAAUCCUGCAAGAGUCUUGUCAGCUUAGAGUCUCUGUAAGGGACAUGGGUGGCUCUCUUGCUCUUGUCCCCCAAGGCACUUAUUACAUUCCCAAGUGCCAACAGAGGAUUGAGCAUCA
B12: chr2:224824363:224824364:+_ENSG00000135900_ENST00000258383|hu_mus|FALSE|FALSE (ssRNA)
RNA: GGGAGUUCUACAGUCCGACGAUCAGCUUCUUUCUCUAUGCCAAGGCUCUGACGUUUCGCCUCUUCGCUUUUGAUGUAGCAGCUAUUGAUAAAUGCAGUUUUGAGAAGGUCCAACGAAAAGGUUUCUUGUAAGCGAGAUCCAAACAACAGAGGAUUGAGCAUCA
B13: 64079182_64079302_4442_3pUTR_ENSMUSG00000025959_ENSMUST00000114086|mouse|control|control (ssRNA)
RNA: GGGAGUUCUACAGUCCGACGAUCCCCACAGCCAACAAAGGACUCUGAAGCAAGCAAGCACCAUCAUGGUAUCUCAGUGCGCCCUGCUCCAAGAGAGAUCAGGAGCAGAUCACAAAGACCUCACUGAUACAAAAGAGAAAUUACCAACAGAGGAUUGAGCAUCA
B14: chr1:82457952:82457953:+_ENSG00000117114_ENST00000335786|hu_mus|motif|central (ssRNA)
RNA: GGGAGUUCUACAGUCCGACGAUCAGCUUUGCUGAAACAAUUUACAUGUCAUUAGAACUUUACCAUAAAAUAAAUUAAUUACGGAAUAUAGCCAGAAGGAAUAUGGAAGAGUAAUAUUUCUGUUUUAUUUUAUUUUUAUUUUAUCAACAGAGGAUUGAGCAUCA
B15: 94906243_94906363_1931_3pUTR_ENSG00000149212_ENST00000536441|human|control|control (ssRNA)
RNA: GGGAGUUCUACAGUCCGACGAUCAAAUAAAACACAUCAUUGCACAUUACAGCCGCAAAAAACAAAAAAAAAAAAACAAACGGCUAAACUUUGACACUAGAGAACUGAAUAAUUUUUGAUGCUAUAUCACAAAUAGCUUCAAUGCAACAGAGGAUUGAGCAUCA
B16: chr4:136876768:136876769:-_ENSMUSG00000006699_ENSMUST00000051477|mus_hu|FALSE|FALSE (ssRNA)
RNA: GGGAGUUCUACAGUCCGACGAUCAAAAAAAAAAAAAAACACACACACACAAAAAUUUUUUUUUUGAAACAACAAAAAAAAAUAGUACUAAUCACUUUUCUGACAAUACAAUUACUCAAAAUUAACUAGUACUGGGAGGGGGAACAACAGAGGAUUGAGCAUCA
B17: chr8:104081237:104081238:+_ENSG00000155097_ENST00000518738|hu_mus|motif|central (ssRNA)
RNA: GGGAGUUCUACAGUCCGACGAUCAACACACAGAAUUAUGCAUACCAUGAUAUCAAGGAGGAAAAUACCUCUUUAAAUAAACGGUUCGGUUUAUAAAUAAACUCUGAUUUUUUUCAGUACACAUUUACAGACCUGAUCAAUAAACAACAGAGGAUUGAGCAUCA
B18: chr10:111893621:111893622:+_ENSG00000148700_ENST00000277900|hu_hu|motif|central (ssRNA)
RNA: GGGAGUUCUACAGUCCGACGAUCUAAUUCAGACAGAUAGCUGUUUAUGGUGAAUUAUAAUAAUACUUCAUGAGGGCAGAGCGGAUUAAAACUAGUAAUUGCUUAAAAUUCAAAGCCAUUUCUGGACAUAUAAAAUGAGAGAUGCAACAGAGGAUUGAGCAUCA
B19: chrX:12193597:12193598:+_ENSMUSG00000031007_ENSMUST00000033313|mus_mus|motif|central (ssRNA)
RNA: GGGAGUUCUACAGUCCGACGAUCACAAAGCUAGUCUCUUCUGAAAUCAACAUAGUAUUUUUAAUAAUUUUAAUAUCUCGGCGGAACCACACGGAUCACCAAACUUGCAGAAGAGAUUAAAAACAGCUAGCUUGCUAGUCAUAUCAACAGAGGAUUGAGCAUCA
B20: chr10:111893599:111893600:+_ENSG00000148700_ENST00000277900|hu_hu|FALSE|FALSE (ssRNA)
RNA: GGGAGUUCUACAGUCCGACGAUCAUUCAGACAGAUAGCUGUUUAUGGUGAAUUAUAAUAAUACUUCAUGAGGGCAGAGCUAAUUAAAACUAGUAAUUGCUUAAAAUUCAAAGCCAUUUCUGGACAUAUAAAAUGAGAGAUGAACAACAGAGGAUUGAGCAUCA

Substitutions are numbered along the chain they refer to. In all, about 24,000 sequences were measured (“enrichment r”: median about 0.99, highest 2% from about 3.7 on). What follows is part of a selection rich in the highest values, with near analogues and random picks from the rest.

This assay deals with T1, UNK ZnF1-3. Kind of assay: nsRBNS (natural sequence RNA bind-n-seq); RBNS binding buffer (assumed for nsRBNS): 25 mM Tris pH 7.5, 150 mM KCl, 3 mM MgCl2, 0.01% Triton X-100, 500 ug/ml BSA, 20 U/ml SUPERase-In, 4 C; UNK is unkempt and MSI1 is Musashi-1; names of the RNAs are library labels; protein concentration not given here; high values mean tight binding.
Molecule B1 yielded a binding signal of 0.623 enrichment R.
In the case of B2 it was 0.919 enrichment R; in that of B3, 1.17 enrichment R; in that of B4, 5.06 enrichment R.
Molecule B5 gave a binding signal of 4.7 enrichment R.
Consider B6, for which the binding signal was 1.64 enrichment R.
As for B7, the figure is 1.03 enrichment R; as for B8, 1 enrichment R.
As for B9, the figure is 0.681 enrichment R.
In the case of B10 it was 0.879 enrichment R; in that of B11, 0.497 enrichment R; in that of B12, 1 enrichment R.
As to B13, the binding signal stood at 1.03 enrichment R.
Take B14: the binding signal was 3.79 enrichment R.
As for B15, the figure is 6.07 enrichment R; as for B16, 3.42 enrichment R.
As for B17, the figure is 0.25 enrichment R; as for B18, 4.04 enrichment R; as for B19, 1.81 enrichment R.
B20: the binding signal was determined as 4.42 enrichment R.
